Results filed as inconclusive are left out. Entries that show only a call come without a potency. Active and inactive are the calls of the source. Calls come from the whole dose curve; as a rule, active = well fitted inhibition curve with a large enough effect; inconclusive = small, poorly fitted or top-dose-only effect; inactive = no such curve, though single readings can be large or run the other way.
Experiment: Primary qHTS for inhibitors of La Crosse Virus (LACV) - induced cell death in SH-SY5Y cells (AID 1508616)
Settings: SH-SY5Y LACV cytopathicity rescue, ATP luminescence, 6 d; series mostly up to 4.29 µM
Excerpt: Assay Provider: Karin Peterson Ph.D.
National Institute of Allergy and Infection Diseases, National Institute of Health
La Crosse Virus (LACV) is a California serogroup mosquito-borne arbovirus, family Peribunyaviridae, which is an endemic pathogen in North America and can induce a rare, life-threatening neurological disease in children. LACV was first isolated in the early 1960s, from a summer "rural encephalitis" case in La Crosse, Wisconsin, USA. Since then, LACV encephalitis cases have been found in more than twenty states, with most cases in the Mississippi and Ohio River basins. The life cycle of LACV is maintained between the vector, the eastern tree-hole mosquito Aedes triseriatus, and vertebrate hosts including eastern gray squirrels (Sciurus carolinensis) and chipmunks (Tamiasstriatus grinseus). […] Most LACV infections in humans are asymptomatic or induce mild clinical symptoms of fever, headache, lethargy and vomiting. However, in some cases LACV can cause severe neuroinvasive disease, including encephalitis, meningitis, and meningoencephalitis, requiring hospitalization. To date, there is neither a licensed vaccine nor a Food and Drug Administration (FDA) approved antiviral therapy available to prevent or treat LACV encephalitis. The primary treatment for viral encephalitis is palliative care due to the lack of therapeutics. In the current study, we conducted a screen of 4,096 FDA approved and bioactive small molecules against LACV, by screening for rescue of LACV-induced cell death in SH-SY5Y cells.
LACV-induced cytopathicity assay
SEQUENCE No. (1,2, 3, etc.); […] (e.g., Cells, Incubation, Reagent, etc.); VALUE and DESCRIPTION.
1. Reagent; 2 uL; Cell solution.
3. Compounds; 23nL; Compound library
4. Reagent; 12 uL; LACV virus
6. Reagent; 24 uL; ATPLite (PerkinElmer)
7. Time; 5 min; Room temperature
8. Detection; Luminescence; View
NOTES (numbers refer to sequence above)
1. Seed 6000 SH-SY5Y cells (ATCC CRL-2266) in 2 microL/well media (DMEM/F12 10% FBS, 1x L-Glutamine, 1x Pyruvate, 1x NEAA, 1x Pen/Strep) in 384-well assay plates (tissue culture treated, white, solid bottom).
2. Incubate at 37 degrees C with 5% CO2 for 24 hr.
3. Dispense 23 nL/well compounds in DMSO via pin transfer.
4. Dispense 12 microL/well of LACV (LACV/human/1978) in media at 0.01 MOI.
5. Incubate at for 6 days at 37C 5% CO2
6. Dispense 24 microL/well of ATPLite 1step Luminescence assay system (PerkinElmer).
7. Incubate for 5 min at room temperature.
8. Read luminescence signal (Viewlux plate reader, PerkinElmer). Data was normalized with DMSO control wells containing LACV as 0%, and DMSO control wells without virus as 100%.
Potency is the fitted concentration of half-maximal effect.

Structure (SMILES)	Potency
CC(C)(N)Cc1ccc(Cl)cc1	inactive
COc1ccc2c(c1OC)CN1CCc3cc4c(cc3C1C2)OCO4 (stereo not given)	inactive
Cc1ccc(-c2nc3ccc(C)cn3c2CC(=O)N(C)C)cc1	inactive
CCCC(C)(COC(N)=O)COC(=O)NC(C)C (stereo not given)	inactive
C[C@]12C/C(=C/O)C(=O)C[C@@H]1CC[C@@H]1[C@@H]2CC[C@@]2(C)[C@H]1CC[C@]2(C)O	inactive
CC(C)=CC1C(C(=O)OCc2cccc(Oc3ccccc3)c2)C1(C)C (stereo not given)	inactive
COc1ccc(C(CN(C)C)C2(O)CCCCC2)cc1 (stereo not given)	inactive
C#CCN(C)[C@H](C)Cc1ccccc1	inactive
C=C(C)[C@H]1Cc2c(ccc3c2O[C@@H]2COc4cc(OC)c(OC)cc4[C@@H]2C3=O)O1	0.316 µM (active)
Cc1cccc(C)c1NC1=NCCCS1	inactive
CCC1(C2=NCCN2)Cc2ccccc2O1 (stereo not given)	inactive
O=C(O)c1ccc2[nH]cc(CCCCN3CC=C(c4ccccc4)CC3)c2c1	inactive
CC(CCc1ccccc1)NC(C)C(O)c1ccc(O)cc1 (stereo not given)	inactive
CCN(CC)CCN1C(=O)CN=C(c2ccccc2F)c2cc(Cl)ccc21	inactive
CNCC(O)c1ccc(O)cc1 (stereo not given)	inactive
O=[N+]([O-])c1cc([As](=O)(O)O)ccc1O	inactive
N#CC(C#N)=Cc1ccc(O)c(O)c1	inactive
CCCC1CCCCN1 (stereo not given)	inactive
CC(C)CC(N(C)C)C1(c2ccc(Cl)cc2)CCC1 (stereo not given)	inactive
C=C1CC[C@@]2(O)[C@H]3Cc4ccc(O)c5c4[C@@]2(CCN3CC2CC2)[C@H]1O5	inactive

Structure (SMILES)	Potency
c1ccc(C2CC2)c(OCC2=NCCN2)c1	inactive
Clc1cccc(N2CCNCC2)c1	inactive
CCN(C(C)=O)c1cccc(-c2ccnc3c(C#N)cnn23)c1	inactive
O=C(NC(O)C(Cl)(Cl)Cl)NC(O)C(Cl)(Cl)Cl (stereo not given)	inactive
CC(C)=CCOc1c2occc2cc2ccc(=O)oc12	inactive
CCC(COC(=O)c1cc(OC)c(OC)c(OC)c1)(c1ccccc1)N(C)C (stereo not given)	inactive
CC(=O)Nc1cc([As](=O)(O)O)ccc1O	inactive
Nc1ccncc1	inactive
CO[C@]12CC[C@@]3(C[C@@H]1[C@](C)(O)C(C)(C)C)[C@@H]1Cc4ccc(O)c5c4[C@@]3(CCN1CC1CC1)[C@H]2O5	inactive
CC1NCCOC1c1ccccc1 (stereo not given)	inactive
C[C@]12CC[C@H]3[C@@H](CCC4=CC(=O)CC[C@@H]43)[C@@H]1CC[C@@H]2OC(=O)CCc1ccccc1	inactive
CC(C)NCC(O)c1ccccc1Cl (stereo not given)	inactive
COC[C@@H](NC(C)=O)C(=O)NCc1ccccc1	inactive
Cc1ccc(S(=O)(=O)N[C@@H](CCCCN)C(=O)CCl)cc1	inactive
Oc1ccc(Cl)cc1Cc1ccccc1	inactive
CC[N+](CC)(CC)CC	inactive
COc1ccc(C(=O)c2c(C)n(CCN3CCOCC3)c3ccccc23)cc1	inactive
NCC1(CC(=O)O)CCCCC1	inactive
NCC(O)c1ccc(O)cc1 (stereo not given)	inactive
CC(=O)[C@H]1CC[C@H]2[C@@H]3CC[C@H]4C[C@H](O)CC[C@]4(C)[C@H]3C(=O)C[C@]12C	inactive

Reference: PubChem BioAssay (NCATS)
